In test [1] the target is Nuclear receptor coactivator 3 (Homo sapiens) (UniProt Q9Y6Q9). As to the kind of experiment: NCOA3 GAL4-fusion reporter inhibition – cell-based, luminescence, quadruplicate, confirmation (AID 588792;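 active = mean inhibition over 43.08%, the solvent-only control mean plus 3 SD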;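 also: 0% = DMSO treated cells and 100% = gossypol at 36 µM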). As to conditions: HEK293 GAL4-SRC3 luciferase reporter, at 3.6 µM, hits give high values. (In general: A reporter such as luciferase makes a cellular process visible.)
Test [2] concerns transactivating tegument protein VP16 (Human herpesvirus 1), Gal4-VP16 luciferase reporter. As to the kind of experiment: repression of VP16-driven luciferase reporter – cell-based, luminescence, high throughput, counter-screen for SRC3 inhibitor project (AID 588794; in the data active = inhibition above about 30%). As to conditions: mammalian cells, at 3.6 µM, hits give high values.
The target in test [3] is Nuclear receptor coactivator 1 (Homo sapiens) (UniProt Q15788). The test can be described thus: NCOA1 GAL4-fusion reporter inhibition – cell-based, luminescence, quadruplicate, confirmation (AID 588820).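 Also: 0% = DMSO wells and 100% = gossypol 36 µM treated wells.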 As to conditions: HEK293 GAL4-SRC1 luciferase reporter, at 3.6 µM, hits give high values.
Test [4] in a line: repression of VP16-driven luciferase reporter – cell-based, luminescence, high throughput, counter-screen for SRC1 inhibitor project (AID 588824; in the data active = inhibition above about 25%). Particulars: cell-based VP16 transactivation luciferase luminescence; at 3.6 µM; hits give high values.
Test [5] can be described thus: StAR promoter reporter inhibitors, counter-screen for LRH-1 inverse agonist project, cell-based, luminescence, high throughput (AID 651611; in the data active = inhibition above about 28%). As to conditions: StAR promoter luciferase reporter counterscreen, at 3.6 µM, hits give high values. For orientation: Counterscreens check selectivity or assay interference.
Test [6] addresses Nuclear receptor subfamily 5 group A member 2 (Homo sapiens) (UniProt O00482). As to the kind of experiment: NR5A2 activity suppression in reporter cells – cell-based, luminescence, confirmation (AID 651613; in the data active = inhibition above about 42%;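 also: HEK293T cells co-transfected with LRH-1 and StAR promoter luciferase reporter; 0% = vehicle wells and 100% = parental cells lacking receptor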). Particulars: cell-based LRH-1 luciferase reporter, inverse agonism; at 3.6 µM; hits give high values.
Test [7] deals with Steroidogenic factor 1 (Homo sapiens) (UniProt Q13285). The test can be described thus: inverse agonism at SF1 nuclear receptor – cell-based, luminescence, high throughput, counter-screen for LRH-1 inverse agonist project (AID 651614; in the data active = inhibition above about 44%;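 also: cells cotransfected with StAR promoter reporter and SF1 expression vector; 0% = vehicle on cells with receptor and 100% = vehicle on cells lacking receptor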). Particulars: cell-based SF1 luciferase reporter, at 3.6 µM, hits give high values.
The nature of test [8]: compounds suppressing VP16-driven luciferase signal – cell-based, luminescence, high throughput, counter-screen for LRH-1 inverse agonist project (AID 651615; in the data active = inhibition above about 33%). Particulars: Gal4-VP16 luciferase reporter cells, at 3.6 µM, hits give high values.

Values without a mark were called inactive. Calls of active or inactive are those of the source.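 The calls were made as follows, unless noted: active = mean inhibition above 46.68%, the untreated control wells mean plus 3 SD; inactive = the rest.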

Sequence of Steroidogenic factor 1 (Homo sapiens) (Q13285 whole entry, looked up, the tested form may be a part): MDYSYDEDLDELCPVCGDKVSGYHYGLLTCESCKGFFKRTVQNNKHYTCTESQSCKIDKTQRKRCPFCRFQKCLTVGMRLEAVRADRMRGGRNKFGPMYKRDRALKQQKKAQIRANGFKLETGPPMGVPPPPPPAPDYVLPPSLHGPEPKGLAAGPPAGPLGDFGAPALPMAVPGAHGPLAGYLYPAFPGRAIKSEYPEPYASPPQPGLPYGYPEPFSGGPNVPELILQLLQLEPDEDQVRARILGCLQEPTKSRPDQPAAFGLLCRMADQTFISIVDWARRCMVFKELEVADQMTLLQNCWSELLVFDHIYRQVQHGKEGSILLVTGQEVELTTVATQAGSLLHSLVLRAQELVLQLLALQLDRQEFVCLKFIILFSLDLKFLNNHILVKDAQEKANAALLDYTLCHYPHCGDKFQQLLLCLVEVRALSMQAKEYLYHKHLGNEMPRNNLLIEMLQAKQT
Sequence of Nuclear receptor subfamily 5 group A member 2 (Homo sapiens) (O00482 whole entry, looked up): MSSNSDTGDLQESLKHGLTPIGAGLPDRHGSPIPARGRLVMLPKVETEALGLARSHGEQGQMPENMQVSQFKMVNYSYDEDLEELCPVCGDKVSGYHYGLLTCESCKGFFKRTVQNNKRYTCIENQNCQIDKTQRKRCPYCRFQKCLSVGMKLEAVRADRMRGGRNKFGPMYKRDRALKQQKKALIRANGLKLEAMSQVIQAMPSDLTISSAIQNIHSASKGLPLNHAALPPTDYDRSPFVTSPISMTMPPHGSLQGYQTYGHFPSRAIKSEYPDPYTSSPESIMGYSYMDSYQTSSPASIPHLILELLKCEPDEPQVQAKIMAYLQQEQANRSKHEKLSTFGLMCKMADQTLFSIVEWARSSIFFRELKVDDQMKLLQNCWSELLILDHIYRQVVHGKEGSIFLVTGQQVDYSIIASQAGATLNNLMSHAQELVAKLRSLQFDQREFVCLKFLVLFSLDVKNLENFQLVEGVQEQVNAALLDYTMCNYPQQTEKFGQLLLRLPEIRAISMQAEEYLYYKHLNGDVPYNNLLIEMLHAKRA
Sequence of Nuclear receptor coactivator 1 (Homo sapiens) (Q15788 whole entry, looked up, the tested form may be a part): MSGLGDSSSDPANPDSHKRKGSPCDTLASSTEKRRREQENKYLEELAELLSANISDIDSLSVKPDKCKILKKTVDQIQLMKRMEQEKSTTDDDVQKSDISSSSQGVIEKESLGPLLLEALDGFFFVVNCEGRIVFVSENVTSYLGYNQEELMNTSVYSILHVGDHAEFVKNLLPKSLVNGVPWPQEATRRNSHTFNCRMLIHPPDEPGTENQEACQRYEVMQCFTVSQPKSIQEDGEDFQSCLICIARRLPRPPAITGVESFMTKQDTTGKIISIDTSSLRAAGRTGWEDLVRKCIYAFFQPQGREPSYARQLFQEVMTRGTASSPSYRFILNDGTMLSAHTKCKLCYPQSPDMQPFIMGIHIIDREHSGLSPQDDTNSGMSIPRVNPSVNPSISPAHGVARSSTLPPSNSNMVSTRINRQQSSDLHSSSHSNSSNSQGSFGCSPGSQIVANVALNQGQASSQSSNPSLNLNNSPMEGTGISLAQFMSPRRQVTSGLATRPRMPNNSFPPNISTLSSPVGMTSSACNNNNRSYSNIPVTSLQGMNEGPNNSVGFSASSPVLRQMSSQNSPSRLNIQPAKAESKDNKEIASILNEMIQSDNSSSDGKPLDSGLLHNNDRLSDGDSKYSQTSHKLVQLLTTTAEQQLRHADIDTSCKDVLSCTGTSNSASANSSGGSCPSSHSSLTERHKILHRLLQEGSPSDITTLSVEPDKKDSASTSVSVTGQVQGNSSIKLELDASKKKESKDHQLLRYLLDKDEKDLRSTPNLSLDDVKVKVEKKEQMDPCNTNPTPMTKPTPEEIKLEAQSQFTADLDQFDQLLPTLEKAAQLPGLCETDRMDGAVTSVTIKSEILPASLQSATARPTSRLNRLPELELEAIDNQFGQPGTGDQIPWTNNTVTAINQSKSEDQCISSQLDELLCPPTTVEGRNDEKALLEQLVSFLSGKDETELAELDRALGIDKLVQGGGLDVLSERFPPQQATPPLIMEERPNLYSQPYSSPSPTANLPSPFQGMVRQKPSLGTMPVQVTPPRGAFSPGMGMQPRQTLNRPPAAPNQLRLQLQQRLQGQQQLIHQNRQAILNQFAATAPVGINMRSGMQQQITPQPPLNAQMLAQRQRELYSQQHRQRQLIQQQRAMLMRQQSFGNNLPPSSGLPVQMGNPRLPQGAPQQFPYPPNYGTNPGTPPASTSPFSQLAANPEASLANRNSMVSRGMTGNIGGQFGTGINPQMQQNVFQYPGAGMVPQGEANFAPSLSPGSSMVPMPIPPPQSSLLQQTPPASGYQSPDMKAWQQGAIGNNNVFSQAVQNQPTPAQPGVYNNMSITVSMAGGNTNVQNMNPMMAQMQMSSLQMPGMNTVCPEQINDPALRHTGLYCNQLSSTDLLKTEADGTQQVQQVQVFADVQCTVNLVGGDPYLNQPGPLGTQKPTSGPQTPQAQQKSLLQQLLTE
Sequence of Nuclear receptor coactivator 3 (Homo sapiens) (Q9Y6Q9 whole entry, looked up, the tested form may be a part): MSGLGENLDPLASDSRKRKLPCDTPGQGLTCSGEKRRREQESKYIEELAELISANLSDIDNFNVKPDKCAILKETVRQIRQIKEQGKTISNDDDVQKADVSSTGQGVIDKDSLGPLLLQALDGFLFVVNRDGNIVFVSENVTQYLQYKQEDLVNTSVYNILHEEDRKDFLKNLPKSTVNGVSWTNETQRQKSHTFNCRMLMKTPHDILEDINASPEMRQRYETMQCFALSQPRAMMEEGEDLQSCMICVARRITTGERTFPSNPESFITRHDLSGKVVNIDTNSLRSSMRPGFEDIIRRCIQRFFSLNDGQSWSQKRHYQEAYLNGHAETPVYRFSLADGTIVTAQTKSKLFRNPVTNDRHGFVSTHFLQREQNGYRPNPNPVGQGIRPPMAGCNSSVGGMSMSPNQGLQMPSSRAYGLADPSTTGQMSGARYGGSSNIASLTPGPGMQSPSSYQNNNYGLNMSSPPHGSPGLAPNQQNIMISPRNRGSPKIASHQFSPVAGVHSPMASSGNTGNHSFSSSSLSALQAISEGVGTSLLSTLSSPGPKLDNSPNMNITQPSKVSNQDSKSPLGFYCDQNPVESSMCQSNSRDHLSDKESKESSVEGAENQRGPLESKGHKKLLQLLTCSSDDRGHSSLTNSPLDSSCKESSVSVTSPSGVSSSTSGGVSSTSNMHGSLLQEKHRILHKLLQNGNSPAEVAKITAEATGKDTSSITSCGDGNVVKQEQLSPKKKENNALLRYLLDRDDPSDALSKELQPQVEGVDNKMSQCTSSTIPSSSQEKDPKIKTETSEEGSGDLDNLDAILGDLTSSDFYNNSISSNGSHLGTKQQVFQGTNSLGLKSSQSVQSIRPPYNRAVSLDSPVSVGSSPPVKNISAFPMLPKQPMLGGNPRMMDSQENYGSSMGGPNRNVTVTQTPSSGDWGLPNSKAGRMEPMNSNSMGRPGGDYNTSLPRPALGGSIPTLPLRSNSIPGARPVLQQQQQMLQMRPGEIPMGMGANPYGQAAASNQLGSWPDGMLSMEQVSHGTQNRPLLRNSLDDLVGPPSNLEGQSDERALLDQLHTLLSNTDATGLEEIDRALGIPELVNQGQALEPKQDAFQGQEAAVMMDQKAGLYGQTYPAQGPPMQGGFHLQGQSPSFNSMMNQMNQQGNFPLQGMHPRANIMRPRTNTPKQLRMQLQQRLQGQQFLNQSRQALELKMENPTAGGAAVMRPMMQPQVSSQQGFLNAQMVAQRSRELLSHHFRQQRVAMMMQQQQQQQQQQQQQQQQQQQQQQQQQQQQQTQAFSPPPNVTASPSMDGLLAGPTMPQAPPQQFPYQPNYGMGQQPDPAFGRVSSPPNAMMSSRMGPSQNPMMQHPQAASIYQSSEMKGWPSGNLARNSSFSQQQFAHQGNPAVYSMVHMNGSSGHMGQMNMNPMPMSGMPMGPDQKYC

Take `Cc1ccc2ccc3ccc(C)nc3c2n1`: the inhibition was 42.1% in test [1]; 70.6% (active) in test [2]; 44.8% in test [3]; 68.2% (active) in test [4]; 77.2% (active) in test [5]; 85.8% (active) in test [6]. Further, the results for the inhibition in test [7] and in test [8] were 87.4% (active) and 68.9% (active), respectively.
For the compound `CC(=NNC(=S)N1CCN(C2CCCCCC2)CC1)c1ccccn1`, the inhibition is 50% (active) in test [1]; 83.7% (active) in test [2]; 66.2% (active) in test [3]; 71% (active) in test [4]; 81.8% (active) in test [5]; 98.5% (active) in test [6]. Moreover, the inhibition in test [7] is 85.4% (active); in test [8], 65.2% (active).
For the compound `CCCCCn1c2c(c(=N)c3ccccc31)CCC2`, the inhibition in test [1] was 45.1% (active); in test [2] it was 61.1% (active); in test [3], 32%; in test [4], 60% (active); in test [5], 44.3% (active); in test [6] it was 108% (active). Also, the inhibition in test [7] was 83% (active); in test [8] it was 90.9% (active).
As for `CC1Cc2ccccc2N1c1ncnc(N)c1[N+](=O)[O-]` (stereo unspecified), the inhibition in test [1] is 84.3% (active); in test [2], 68% (active); in test [3] it was 81.5% (active); in test [4], 65.6% (active); in test [5], 39.9% (active); in test [6], 63.6% (active). Moreover, the inhibition is 46.7% (active) in test [7] and 82.4% (active) in test [8].
In the case of `CC[n+]1ccc(/C=C/c2c[nH]c3ccccc23)cc1`, the inhibition in test [1] is 8.39%; in test [2], 22.7%; in test [3] it was -16.8%; in test [4], 25.5% (active); in test [5], 18%; in test [6] it was 65% (active). The inhibition in test [7] is 55.9% (active); in test [8] it was 60.8% (active).
With `O=C1C(=O)c2cccnc2-c2ncccc21`, the inhibition in test [1] is 99.2% (active); in test [2] it was 97.1% (active); in test [3] it was 97.1% (active); in test [4] it was 96.7% (active); in test [5], 99.4% (active); in test [6] it was 110% (active). Further, the inhibition in test [7] was 99.5% (active); in test [8], 99.6% (active).
`CCCCCc1ccc(OCCC[n+]2ccccc2)c(CCCCC)c1`: the inhibition in test [1] is 45.8% (active); in test [2], 60.7% (active); in test [3] it was 31.3%; in test [4], 65.9% (active); in test [5], 37.7% (active); in test [6], 83.3% (active). The results for the inhibition in test [7] and in test [8] were 68.1% (active) and 82.3% (active), respectively.
Take `NC(=O)c1cccc(-c2cnc(N)c(C(=O)c3cccnc3)n2)c1`: the inhibition in test [1] was 76.7% (active); in test [2], 49.5% (active); in test [3], 65.9% (active); in test [4], 48.5% (active); in test [5] it was 59.9% (active); in test [6], 72.6% (active). The inhibition in test [7] is 67.2% (active); in test [8], 72.7% (active).
As to `COc1ccc(-c2c[n+]3c(n2-c2ccc(C)cc2)CCCCC3)cc1`, the inhibition in test [1] is 36.5%; in test [2], 60.1% (active); in test [3] it was 32.6%; in test [4], 60.2% (active); in test [5], 53% (active); in test [6], 105% (active). Besides, the figures for the inhibition in test [7] and in test [8] were 82% (active) and 73.7% (active), respectively.
For the compound `COc1cccc(/C=N/NC(=O)c2ccc(-c3ccccc3)cc2)c1O`, the inhibition is 28.9% in test [1]; 39.8% (active) in test [2]; 37.3% in test [3]; 40.6% (active) in test [4]; 48.9% (active) in test [5]; 81% (active) in test [6]. The inhibition was 36.4% in test [7] and 80.1% (active) in test [8].
Turning to `CC(=O)c1c(C)[nH]c(C(=O)OCC(=O)Nc2cccc(S(=O)(=O)N3CCCC3)c2)c1C`, the inhibition in test [1] is 20.7%; in test [2] it was 43.6% (active); in test [3], 5.87%; in test [4] it was 38.3% (active); in test [5] it was 26.2%; in test [6], 49.3% (active). Moreover, the inhibition in test [7] was 48.9% (active); in test [8] it was 51.7% (active).
Consider `O=C(NC(Nc1nc2ccc([N+](=O)[O-])cc2s1)(C(F)(F)F)C(F)(F)F)c1ccccc1Cl`, for which the inhibition in test [1] is 65.5% (active); in test [2], 86.2% (active); in test [3], 27.1%; in test [4], 86% (active); in test [5] it was 82.2% (active); in test [6], 103% (active). Besides, the inhibition in test [7] is 93.4% (active); in test [8], 89.8% (active).
Turning to `N=c1c2c(n(Cc3ccc(F)cc3)c3c1CCC3)CCC2`, the inhibition in test [1] is 25.9%; in test [2], 42.9% (active); in test [3], 17.8%; in test [4], 43.6% (active); in test [5], 41.6% (active); in test [6] it was 80.3% (active). In addition, the figures for the inhibition in test [7] and in test [8] were 69% (active) and 69.2% (active), respectively.
Consider `CCCOC(c1ccccc1)(c1ccc(C(F)(F)F)cc1)C(Oc1nc(C)cc(C)n1)C(=O)O` (stereo unspecified), for which the inhibition in test [1] is 51.2% (active); in test [2] it was 67% (active); in test [3] it was 51.6% (active); in test [4], 68.1% (active); in test [5], 75.5% (active); in test [6], 96.3% (active). The inhibition was 90.2% (active) in test [7] and 75.5% (active) in test [8].
On to `Cn1c(=O)c2cc(NC(=O)CCc3ccc(O)cc3)ccc2n1Cc1cccc(C(F)(F)F)c1`, for which the inhibition is 34.4% in test [1]; 64.2% (active) in test [2]; 38.7% in test [3]; 66% (active) in test [4]; 63.3% (active) in test [5]; 80% (active) in test [6]. For the same compound, the figures for the inhibition in test [7] and in test [8] were 80.1% (active) and 76.9% (active), respectively.
As to `S=C(NN=C(c1ccccc1)c1ccccn1)N(Cc1ccccn1)Cc1ccccn1`, the inhibition in test [1] was 84% (active); in test [2] it was 87.2% (active); in test [3], 85% (active); in test [4], 89.7% (active); in test [5], 91% (active); in test [6], 105% (active). In addition, the inhibition in test [7] is 96.4% (active); in test [8] it was 77.2% (active).
As for `CCCC(=O)NC(c1ccccc1Cl)c1ccc2cccnc2c1O` (stereo unspecified), the inhibition in test [1] was 55.3% (active); in test [2], 47.8% (active); in test [3], 35.6%; in test [4], 53.4% (active); in test [5], 82.7% (active); in test [6] it was 99.2% (active). Besides, the inhibition in test [7] was 90.3% (active); in test [8], 83.2% (active).

Broadly, the inhibition is the change of the read-out against control, counted positive when it falls.

The values above are taken from PubChem BioAssay.
